Consider 40 compounds from PubChem BioAssay (Tox21).

Records with an inconclusive call do not appear. A number with no mark means an inactive call. Active and inactive are the calls of the source. Calls follow the shape of the full dose curve.
% is scaled to controls: 0 for no effect and ±100 for the full control effect; potency is read from the fitted curve at half-maximal effect.

The experiment is described as follows: qHTS assay to identify small molecule agonists of the hypoxia (HIF-1) signaling pathway - cell viability counter screen (AID 1224844). Also: nearly all actives have a fitted effect of over 50% in size. To be noted: HRE-bla ME-180 viability, CellTiter-Glo luminescence, 17 h; series mostly up to 76.8 µM; activity change, negative = cytotoxicity: at the top concentration. The source says:
National Center for Advancing Translational Sciences [NCATS]
NIH Chemical Genomics Center [NCGC]
U.S. Environmental Protection Agency [EPA]
National Institutes of Environmental Health Sciences [NIEHS]
National Toxicology Program [NTP]
U.S. Food and Drug Administration [FDA]
Hypoxia-inducible factor-1 (HIF-1) is the major hypoxia-regulated transcription factor that controls cellular responses to low oxygen concentration. HIF-1 is composed of two subunits: hypoxia responsive HIF-1-alpha and constitutively expressed HIF-1-beta, which is also known as aryl hydrocarbon receptor nuclear translocator. During hypoxic conditions, HIF-1-alpha heterodimerizes with HIF-1-beta and translocates into the nucleus where the HIF-1 complex binds to the hypoxia-response element (HRE) and activates expression of target genes such as VEGF (vascular endothelial growth factor). The HIF-1 pathway is essential to normal growth and development, and is involved in the pathophysiology of cancer, inflammation, and ischemia.
Using a beta-lactamase reporter-gene under control of the hypoxia response element, a cell-based assay [CellSensor(TM) HRE-bla ME-180 from Life Technologies, Carlsbad, CA] was used to measure hypoxia-induced signaling. Tox21 10K library compounds were measured for their ability to induce the reporter gene activity. The cytotoxicity of the Tox21 compound library against HRE-bla ME-180 cell line was tested in parallel by measuring cell viability using CellTiter-Glo assay (Promega, Madison, WI) in the same assay wells.
Tox21 Assay Protocol Summary:
HRE-bla ME-180 cells were dispensed at 2,000 cells per well in 6 uL of assay medium containing 0.5% dialyzed FBS into black wall/clear-bottom 1536-well plates using a Multidrop Combi (Thermo Scientific, Waltham, MA) dispenser. After the assay plates were incubated at 37C and 5% CO2 for 5 hrs, 23 nL of compounds dissolved in DMSO, positive controls or DMSO only was transferred to each well of the assay plate using a Pintool station (Kalypsys, San Diego, CA). The assay plates were incubated at 37C and 5% CO2 for 17 hrs. One uL of LiveBLAzerTM B/G FRET substrate (CCF4-AM) (Life Technologies) was added to each well using a Flying Reagent Dispenser (FRD, Aurora Discovery, San Diego, CA). After 2 hr incubation at room temperature, fluorescence intensity (405 nm excitation, 460 nm and 530 nm emissions) was measured using an Envision plate reader (PerkinElmer, Shelton, CT). For cytotoxicity, 4 ul/well of CellTiter-Glo reagent was added into the assay plates using an FRD. After 30 min incubation at room temperature, the luminescence intensity was measured using a ViewLux plate reader (PerkinElmer).
For `CC1=C(C(=O)O)N2C(=O)[C@@H](N)[C@H]2SC1`, the activity change, negative = cytotoxicity was 0.296% [at 15.8 µM].

In the case of `CNC(=O)N(C)c1nc2ccccc2s1`, the “activity change, negative = cytotoxicity” value is -9.3%.

Regarding `CCC(=O)c1ccccc1`, the “activity change, negative = cytotoxicity” value is -1.51%.

Consider `Cc1ncc(CNC(=O)N(CCCl)N=O)c(N)n1`, for which the “activity change, negative = cytotoxicity” value was -5.64% [at 35.3 µM].

As to `O=P(O)(Oc1ccccc1)Oc1ccccc1`, the “activity change, negative = cytotoxicity” value is -0.527%.

For `CC1CCC(=O)O1` (stereo not given), the “activity change, negative = cytotoxicity” value is 10.4%.

Turning to `O=[N+]([O-])c1ccc(CBr)cc1`, the Potency is 24.2 µM (active).

`C[N+](C)=CCl`: the “activity change, negative = cytotoxicity” value is 1.62%.

Consider `N#CC(Cl)(Cl)Cl`, for which the “activity change, negative = cytotoxicity” value was 1.18%.

Regarding `ClCC(Cl)Cl`, the “activity change, negative = cytotoxicity” value is -1.28%.

In the case of `CC(C=O)Cc1ccc2c(c1)OCO2` (stereo not given), the “activity change, negative = cytotoxicity” value was 8.33%.

In the case of `CCC1(c2ccccc2)C(=O)N=C(O)NC1=O` (stereo not given), the “activity change, negative = cytotoxicity” value was -14.3%.

As to `CC1(C)COP(Oc2ccccc2)OC1`, the “activity change, negative = cytotoxicity” value was 9.68%.

For `CCN(Cc1ccc(Cl)nc1)/C(=C/[N+](=O)[O-])NC`, the “activity change, negative = cytotoxicity” value was -4.21% [at 35.3 µM].

As to `CC1(C(=O)Nc2ccc(O)c(Cl)c2Cl)CCCCC1`, the “activity change, negative = cytotoxicity” value was -9.69%.

Regarding `CCOP(=S)(OCC)SCSc1ccc(Cl)cc1`, the “activity change, negative = cytotoxicity” value is -13.4%.

Regarding `CCOP(=O)(N=C1SCCS1)OCC`, the “activity change, negative = cytotoxicity” value is 1.93%.

As for `COC(=O)C1=CCCN(C)C1`, the “activity change, negative = cytotoxicity” value was 1.08% [at 35.3 µM].

Consider `CC(=O)CC(c1ccc(Cl)cc1)c1c(O)c2ccccc2oc1=O` (stereo not given), for which the “activity change, negative = cytotoxicity” value was -13.7%.

Take `C=C(C)[C@@H]1CC=C(C=O)CC1`: the “activity change, negative = cytotoxicity” value is 2.03%.

Regarding `COP(N)(=S)Oc1ccccc1C(=O)OC(C)C` (stereo not given), the “activity change, negative = cytotoxicity” value is 3.05%.

With `CNC(=O)Oc1c(C(C)(C)C)cc(C)cc1C(C)(C)C`, the “activity change, negative = cytotoxicity” value is 0.148%.

With `O=C(N[C@H]1CN2CCC1CC2)c1cc2ccoc2cn1`, the “activity change, negative = cytotoxicity” value was 0.72%.

As to `Nc1n[nH]c(N)n1`, the “activity change, negative = cytotoxicity” value was 7.18%.

On to `CCOP(=S)(OCC)Oc1nc(Cl)n(C(C)C)n1`, for which the “activity change, negative = cytotoxicity” value is 1.53%.

Regarding `CC1=NNC(=O)N(/N=C/c2cccnc2)C1`, the “activity change, negative = cytotoxicity” value was 3.67%.

Take `CN(C)CCc1ccc(O)cc1`: the “activity change, negative = cytotoxicity” value is 0.927% [at 35.3 µM].

As to `O=C(CCN1CC1)OCC(CO)(COC(=O)CCN1CC1)COC(=O)CCN1CC1`, the “activity change, negative = cytotoxicity” value is -0.581%.

As for `ClC(Cl)Br`, the “activity change, negative = cytotoxicity” value was 4.21%.

As for `NC(=S)C(N)=S`, the “activity change, negative = cytotoxicity” value is -4.5%.

In the case of `Cc1cc(C)nc(Nc2ccccc2)n1`, the “activity change, negative = cytotoxicity” value was 9.99%.

In the case of `CN1CCN(C(=O)O[C@H]2c3nccnc3C(=O)N2c2ccc(Cl)cn2)CC1`, the “activity change, negative = cytotoxicity” value was -1.99% [at 35.3 µM].

`CCCCCCBr`: the “activity change, negative = cytotoxicity” value was -19.7%.

For `CCC/C(=N\OCC)C1=C(O)CC(CC(C)SCC)CC1=O` (stereo not given), the “activity change, negative = cytotoxicity” value was 12.1%.

For `CCCSP(=O)(OCC)Oc1ccc(Br)cc1Cl` (stereo not given), the “activity change, negative = cytotoxicity” value was 10.1% [at 35.3 µM].

In the case of `C[C@@H]1CN(C2CCC(C#N)(c3ccc(F)cc3)CC2)CC[C@]1(C(=O)O)c1ccccc1` (stereo not given in full), the “activity change, negative = cytotoxicity” value is -0.753% [at 35.3 µM].

With `C=C(C)CN(CC)c1c([N+](=O)[O-])cc(C(F)(F)F)cc1[N+](=O)[O-]`, the “activity change, negative = cytotoxicity” value is 6.78%.

`CCC1(c2ccccc2)C(=O)NC(=O)NC1=O`: the “activity change, negative = cytotoxicity” value was -0.684%.

As for `N#CCCC#N`, the “activity change, negative = cytotoxicity” value is 5.12%.

Consider `CCOC(=O)CP(=O)(OCC)OCC`, for which the “activity change, negative = cytotoxicity” value is -0.544%.
